Of roughly 8,800 targets only a part is listed; those with a hit were picked by preference. About 0.5% of all pairs of compound and target were hits.
Tests used:
Assay in all cases: log2 fold change, soluble protein after heating vs DMSO (PISA); higher = thermal stabilisation; K562 lysate, 10 uM; active = over 0.2 and 3.5 SD of the protein, either way, in both replicates (recomputed)
nilotinib = compound: Cc1cn(-c2cc(NC(=O)c3ccc(C)c(Nc4nccc(-c5cccnc5)n4)c3)cc(C(F)(F)F)c2)cn1 [nilotinib]
Summary of the method: (§1)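 Values give the log-two fold change in thermal stability against solvent controls, from duplicates. Crude K562 extract at 1 mg/mL protein, made by dounce homogenisation in PBS pH 7.4 with 1 mM MgCl2, was treated with 10 μM compound for 30 min. After 3 min heating across 48°C-58°C, aliquots were pooled, adjusted to 0.5% NP-40 at 4°C and centrifuged at 21,000xg for 90 min. The supernatant was measured by TMTpro 16plex LC-MS/MS with channel sums equalised.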

[1] = compound: Cc1nc(Nc2n[nH]c3c2CN(C(=O)N[C@H](CN(C)C)c2ccccc2)C3(C)C)c2sccc2n1
Summary of the method: as §1

dasatinib = compound: Cc1nc(Nc2ncc(C(=O)Nc3c(C)cccc3Cl)s2)cc(N2CCN(CCO)CC2)n1 [dasatinib]
Summary of the method: as §1

[2] = compound: Cc1ncc(-c2ccnc(Nc3ccc(S(C)(=O)=O)cc3)n2)n1C(C)C
Summary of the method: as §1

[3] = compound: Cn1cc(-c2ccc3c(c2)CCN3C(=O)Cc2cccc(C(F)(F)F)c2)c2c(N)ncnc21
Summary of the method: as §1

quisinostat = compound: Cn1cc(CNCC2CCN(c3ncc(C(=O)NO)cn3)CC2)c2ccccc21 [quisinostat]
Summary of the method: as §1

tipifarnib = compound: Cn1cncc1[C@@](N)(c1ccc(Cl)cc1)c1ccc2c(c1)c(-c1cccc(Cl)c1)cc(=O)n2C [tipifarnib]
Summary of the method: as §1

[4] = compound: NC(=O)Nc1cc(-c2cccc(F)c2)sc1C(=O)N[C@H]1CCCNC1
Summary of the method: as §1

[5] = compound: NC(=O)c1cnc(N[C@@H]2CCCC[C@@H]2N)nc1Nc1cccc(-n2nccn2)c1
Summary of the method: as §1

[6] = compound: NC1(c2ccc(-c3nc4ccn5c(=O)[nH]nc5c4cc3-c3ccccc3)cc2)CCC1
Summary of the method: as §1

[7] = compound: NCC(=O)Nc1ccc(-n2nc(C(F)(F)F)cc2-c2ccc3c(ccc4ccccc43)c2)cc1
Summary of the method: as §1

vorinostat = compound: O=C(CCCCCCC(=O)Nc1ccccc1)NO [vorinostat]
Summary of the method: as §1

silmitasertib = compound: O=C(O)c1ccc2c(c1)nc(Nc1cccc(Cl)c1)c1ccncc12 [silmitasertib]
Summary of the method: as §1

[8] = compound: O=C1NC(=O)C(c2cnc3ccccn23)=C1c1cn2c3c(cc(F)cc13)CN(C(=O)N1CCCCC1)CC2
Summary of the method: as §1

entospletinib = compound: c1cn2cc(-c3ccc4cn[nH]c4c3)nc(Nc3ccc(N4CCOCC4)cc3)c2n1 [entospletinib]
Summary of the method: as §1

Measured: log2 fold change

WRB (UniProt O00258)
inactive: nilotinib 0.06 | [1] -0.017 | dasatinib -0.014 | [2] 0.183 | [3] 0.082 | quisinostat 0.015 | tipifarnib -0.044 | [4] -0.005 | [5] 0.071 | [6] 0.024 | [7] 0.082 | vorinostat 0.131 | silmitasertib -0.055 | [8] -0.012 | entospletinib 0.146

USP48 (UniProt Q86UV5)
inactive: nilotinib -0.016 | [1] -0.045 | dasatinib -0.016 | [2] -0.032 | [3] 0.005 | quisinostat 0.19 | tipifarnib 0.033 | [4] -0.077 | [5] 0.005 | [6] -0.012 | [7] -0.054 | silmitasertib 0.07 | [8] 0.034 | entospletinib -0.102
active: vorinostat -0.528

ZNF217 (UniProt O75362)
inactive: nilotinib 0.06 | [1] 0.026 | dasatinib 0.001 | [2] 0.054 | [3] -0.057 | quisinostat -0.179 | tipifarnib -0.086 | [4] 0.014 | [5] 0.021 | [6] -0.075 | [7] 0 | silmitasertib 0.047 | [8] -0.054 | entospletinib -0.061
active: vorinostat -0.301

ZBTB40 (UniProt Q9NUA8)
inactive: nilotinib -0.076 | [1] 0.29 | dasatinib -0.024 | [2] 0.086 | [3] -0.051 | quisinostat -0.01 | tipifarnib 0.078 | [4] -0.018 | [5] 0.004 | [6] 0.058 | [7] 0.073 | vorinostat -0.118 | silmitasertib 0.024 | [8] 0.036

UNC45A (UniProt Q9H3U1)
Sequence of UniProt Q9H3U1 (Q9H3U1 whole entry, looked up): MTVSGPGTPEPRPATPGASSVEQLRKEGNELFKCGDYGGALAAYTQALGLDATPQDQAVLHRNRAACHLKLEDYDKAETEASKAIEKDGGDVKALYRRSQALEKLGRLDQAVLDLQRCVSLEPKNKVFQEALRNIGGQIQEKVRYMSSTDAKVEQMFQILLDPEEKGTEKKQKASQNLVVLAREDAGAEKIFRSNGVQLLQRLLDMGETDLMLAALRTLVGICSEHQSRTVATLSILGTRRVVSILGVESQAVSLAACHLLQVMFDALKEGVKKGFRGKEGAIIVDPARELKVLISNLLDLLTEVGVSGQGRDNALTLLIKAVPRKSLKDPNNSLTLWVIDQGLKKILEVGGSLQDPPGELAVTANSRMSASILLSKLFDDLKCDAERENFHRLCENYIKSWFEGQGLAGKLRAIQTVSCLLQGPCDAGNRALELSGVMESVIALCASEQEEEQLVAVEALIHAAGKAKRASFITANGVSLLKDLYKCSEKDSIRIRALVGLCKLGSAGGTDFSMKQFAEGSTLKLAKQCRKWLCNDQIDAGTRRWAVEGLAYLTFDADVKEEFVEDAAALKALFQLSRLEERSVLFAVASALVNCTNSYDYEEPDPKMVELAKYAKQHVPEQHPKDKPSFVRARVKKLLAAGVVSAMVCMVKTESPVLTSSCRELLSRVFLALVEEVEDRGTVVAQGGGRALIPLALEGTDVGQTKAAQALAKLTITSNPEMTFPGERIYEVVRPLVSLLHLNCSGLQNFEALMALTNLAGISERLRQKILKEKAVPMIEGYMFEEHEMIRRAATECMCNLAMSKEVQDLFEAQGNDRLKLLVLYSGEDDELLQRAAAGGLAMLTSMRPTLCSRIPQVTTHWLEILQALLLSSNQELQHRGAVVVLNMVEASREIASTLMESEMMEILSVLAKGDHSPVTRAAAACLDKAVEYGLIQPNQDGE
inactive: nilotinib -0.007 | [1] 0.003 | dasatinib -0.051 | [2] 0.018 | [3] 0.016 | quisinostat -0.047 | tipifarnib -0.015 | [4] 0.03 | [5] 0.016 | [6] -0.001 | [7] -0.005 | silmitasertib 0.011 | [8] 0.008 | entospletinib 0.01
active: vorinostat -0.588

USE1 (UniProt Q9NZ43)
inactive: nilotinib -0.019 | [1] 0.038 | dasatinib 0.068 | [2] 0.057 | [3] 0.02 | quisinostat 0.08 | tipifarnib -0.021 | [4] 0.029 | [5] -0.027 | [6] 0.025 | [7] -0.113 | vorinostat -0.029 | silmitasertib 0.028 | [8] 0.053 | entospletinib -0.036

ZKSCAN8 (UniProt Q15776)
inactive: nilotinib 0.05 | [1] 0.015 | dasatinib -0.096 | [2] -0.03 | [3] 0.026 | quisinostat -0.134 | tipifarnib 0.101 | [4] 0.005 | [5] -0.029 | [6] -0.064 | [7] 0.015 | vorinostat 0.229 | silmitasertib -0.005 | [8] 0.055 | entospletinib -0.002

ZZEF1 (UniProt O43149)
inactive: nilotinib -0.022 | [1] 0 | dasatinib -0.018 | [2] 0.015 | [3] -0.006 | quisinostat -0.07 | tipifarnib 0.007 | [4] 0.008 | [5] 0.021 | [6] -0.03 | [7] 0.02 | silmitasertib 0.011 | [8] 0.012 | entospletinib 0.004
active: vorinostat -0.263

VAV3 isoform 4 (UniProt Q9UKW4)
inactive: nilotinib 0.155 | [1] -0.028 | dasatinib -0.061 | [2] -0.055 | [3] 0.08 | quisinostat 0.121 | tipifarnib -0.012 | [4] -0.017 | [5] -0.054 | [6] 0.038 | [7] 0.128 | vorinostat -0.358 | silmitasertib 0.148 | [8] -0.115 | entospletinib 0.295

WAC (UniProt Q9BTA9)
active: vorinostat -0.309
inactive: nilotinib -0.012 | [1] -0.001 | dasatinib -0.038 | [2] -0.019 | [3] 0.002 | quisinostat -0.029 | tipifarnib 0 | [4] 0.019 | [5] -0.01 | [6] 0.004 | [7] 0.011 | silmitasertib -0.031 | [8] -0.014 | entospletinib -0.046

ZDHHC18 (UniProt Q9NUE0)
inactive: nilotinib 0.067 | [1] -0.329 | dasatinib 0.176 | [2] -0.047 | [3] -0.158 | quisinostat -0.008 | tipifarnib 0.177 | [4] 0.008 | [5] 0.059 | [6] 0.067 | [7] -0.064 | vorinostat -0.162 | silmitasertib 0.163 | [8] 0.009 | entospletinib 0.034

VPS37B (UniProt Q9H9H4)
inactive: nilotinib 0.025 | [1] -0.078 | dasatinib -0.024 | [2] 0.046 | [3] -0.01 | quisinostat -0.05 | tipifarnib -0.002 | [4] -0.024 | [5] -0.005 | [6] 0 | [7] 0.029 | silmitasertib 0.045 | [8] -0.035 | entospletinib -0.058
active: vorinostat -0.349

WDR24 (UniProt Q96S15)
Sequence of UniProt Q96S15 (Q96S15 whole entry, looked up): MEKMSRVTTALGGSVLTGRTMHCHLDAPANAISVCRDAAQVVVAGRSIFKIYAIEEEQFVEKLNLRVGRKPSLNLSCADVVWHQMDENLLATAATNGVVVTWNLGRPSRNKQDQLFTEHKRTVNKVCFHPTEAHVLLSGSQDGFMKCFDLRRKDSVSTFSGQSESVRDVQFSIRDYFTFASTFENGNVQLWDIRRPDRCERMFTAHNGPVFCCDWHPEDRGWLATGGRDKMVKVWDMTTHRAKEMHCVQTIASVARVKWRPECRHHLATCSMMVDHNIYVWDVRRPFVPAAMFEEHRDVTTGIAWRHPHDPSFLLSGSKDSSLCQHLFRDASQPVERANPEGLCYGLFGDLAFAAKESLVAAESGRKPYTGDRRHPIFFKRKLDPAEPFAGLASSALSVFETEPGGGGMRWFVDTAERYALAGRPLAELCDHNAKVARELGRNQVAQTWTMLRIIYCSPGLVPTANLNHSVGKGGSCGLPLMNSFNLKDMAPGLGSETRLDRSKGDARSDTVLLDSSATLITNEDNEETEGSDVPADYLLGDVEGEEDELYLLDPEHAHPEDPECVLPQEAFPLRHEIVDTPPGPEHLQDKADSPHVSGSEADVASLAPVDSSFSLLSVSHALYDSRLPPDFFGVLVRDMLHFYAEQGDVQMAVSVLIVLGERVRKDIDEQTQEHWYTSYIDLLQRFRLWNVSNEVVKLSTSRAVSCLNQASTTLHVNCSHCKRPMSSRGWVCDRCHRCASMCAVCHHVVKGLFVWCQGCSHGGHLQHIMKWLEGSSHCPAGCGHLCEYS
inactive: nilotinib 0.124 | [1] -0.09 | dasatinib -0.072 | [2] 0.05 | [3] -0.022 | quisinostat -0.013 | tipifarnib -0.096 | [4] 0.038 | [5] 0.04 | [6] -0.002 | [7] 0.041 | vorinostat -0.202 | silmitasertib 0.134 | [8] 0.032 | entospletinib 0.022

WDR91 (UniProt A4D1P6)
active: vorinostat -0.227
inactive: nilotinib -0.051 | [1] -0.025 | dasatinib -0.039 | [2] -0.01 | [3] 0.056 | quisinostat 0.005 | tipifarnib 0.014 | [4] -0.009 | [5] -0.004 | [6] 0.011 | [7] -0.045 | silmitasertib 0.042 | [8] -0.004 | entospletinib -0.029

WDR6 (UniProt Q9NNW5)
active: vorinostat -0.321
inactive: nilotinib -0.017 | [1] 0.002 | dasatinib -0.018 | [2] -0.003 | [3] 0.026 | quisinostat -0.075 | tipifarnib 0.036 | [4] 0.033 | [5] 0.006 | [6] -0.032 | [7] 0.012 | silmitasertib 0.01 | [8] -0.025 | entospletinib 0

USP34 (UniProt Q70CQ2)
active: vorinostat -0.208
inactive: nilotinib -0.018 | [1] -0.002 | dasatinib -0.042 | [2] -0.018 | [3] 0.023 | quisinostat -0.041 | tipifarnib 0.021 | [4] 0.074 | [5] 0.018 | [6] 0 | [7] 0.005 | silmitasertib 0.05 | [8] -0.012 | entospletinib -0.005

VARS (UniProt P26640)
inactive: nilotinib -0.012 | [1] -0.004 | dasatinib -0.072 | [2] 0 | [3] 0.06 | quisinostat -0.021 | tipifarnib 0.012 | [4] 0.045 | [5] 0.001 | [6] -0.028 | [7] 0.006 | silmitasertib 0.063 | [8] 0.022 | entospletinib 0.024
active: vorinostat -0.275

VANGL1 (UniProt Q8TAA9)
Sequence of UniProt Q8TAA9 (Q8TAA9 whole entry, looked up): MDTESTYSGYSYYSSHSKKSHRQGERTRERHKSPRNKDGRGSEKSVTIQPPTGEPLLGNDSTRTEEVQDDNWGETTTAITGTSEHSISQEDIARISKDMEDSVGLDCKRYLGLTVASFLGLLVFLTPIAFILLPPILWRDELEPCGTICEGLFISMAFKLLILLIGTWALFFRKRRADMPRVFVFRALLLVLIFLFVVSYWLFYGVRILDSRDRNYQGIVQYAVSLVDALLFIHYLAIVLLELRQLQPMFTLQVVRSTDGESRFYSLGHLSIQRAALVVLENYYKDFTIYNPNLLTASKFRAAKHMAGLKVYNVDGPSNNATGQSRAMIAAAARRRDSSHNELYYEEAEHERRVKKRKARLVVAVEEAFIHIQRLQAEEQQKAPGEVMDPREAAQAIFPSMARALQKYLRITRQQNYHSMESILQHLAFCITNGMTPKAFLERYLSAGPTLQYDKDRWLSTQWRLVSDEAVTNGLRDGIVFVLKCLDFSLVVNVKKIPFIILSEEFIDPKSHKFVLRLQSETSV
inactive: nilotinib -0.086 | [1] -0.067 | dasatinib -0.019 | [2] 0.079 | [3] -0.036 | quisinostat 0.014 | tipifarnib 0.042 | [4] 0.009 | [5] 0.121 | [6] 0.034 | [7] -0.04 | vorinostat 0.085 | silmitasertib 0.159 | [8] -0.031 | entospletinib -0.009

ZNF318 (UniProt Q5VUA4)
Sequence of UniProt Q5VUA4 (Q5VUA4 whole entry, looked up): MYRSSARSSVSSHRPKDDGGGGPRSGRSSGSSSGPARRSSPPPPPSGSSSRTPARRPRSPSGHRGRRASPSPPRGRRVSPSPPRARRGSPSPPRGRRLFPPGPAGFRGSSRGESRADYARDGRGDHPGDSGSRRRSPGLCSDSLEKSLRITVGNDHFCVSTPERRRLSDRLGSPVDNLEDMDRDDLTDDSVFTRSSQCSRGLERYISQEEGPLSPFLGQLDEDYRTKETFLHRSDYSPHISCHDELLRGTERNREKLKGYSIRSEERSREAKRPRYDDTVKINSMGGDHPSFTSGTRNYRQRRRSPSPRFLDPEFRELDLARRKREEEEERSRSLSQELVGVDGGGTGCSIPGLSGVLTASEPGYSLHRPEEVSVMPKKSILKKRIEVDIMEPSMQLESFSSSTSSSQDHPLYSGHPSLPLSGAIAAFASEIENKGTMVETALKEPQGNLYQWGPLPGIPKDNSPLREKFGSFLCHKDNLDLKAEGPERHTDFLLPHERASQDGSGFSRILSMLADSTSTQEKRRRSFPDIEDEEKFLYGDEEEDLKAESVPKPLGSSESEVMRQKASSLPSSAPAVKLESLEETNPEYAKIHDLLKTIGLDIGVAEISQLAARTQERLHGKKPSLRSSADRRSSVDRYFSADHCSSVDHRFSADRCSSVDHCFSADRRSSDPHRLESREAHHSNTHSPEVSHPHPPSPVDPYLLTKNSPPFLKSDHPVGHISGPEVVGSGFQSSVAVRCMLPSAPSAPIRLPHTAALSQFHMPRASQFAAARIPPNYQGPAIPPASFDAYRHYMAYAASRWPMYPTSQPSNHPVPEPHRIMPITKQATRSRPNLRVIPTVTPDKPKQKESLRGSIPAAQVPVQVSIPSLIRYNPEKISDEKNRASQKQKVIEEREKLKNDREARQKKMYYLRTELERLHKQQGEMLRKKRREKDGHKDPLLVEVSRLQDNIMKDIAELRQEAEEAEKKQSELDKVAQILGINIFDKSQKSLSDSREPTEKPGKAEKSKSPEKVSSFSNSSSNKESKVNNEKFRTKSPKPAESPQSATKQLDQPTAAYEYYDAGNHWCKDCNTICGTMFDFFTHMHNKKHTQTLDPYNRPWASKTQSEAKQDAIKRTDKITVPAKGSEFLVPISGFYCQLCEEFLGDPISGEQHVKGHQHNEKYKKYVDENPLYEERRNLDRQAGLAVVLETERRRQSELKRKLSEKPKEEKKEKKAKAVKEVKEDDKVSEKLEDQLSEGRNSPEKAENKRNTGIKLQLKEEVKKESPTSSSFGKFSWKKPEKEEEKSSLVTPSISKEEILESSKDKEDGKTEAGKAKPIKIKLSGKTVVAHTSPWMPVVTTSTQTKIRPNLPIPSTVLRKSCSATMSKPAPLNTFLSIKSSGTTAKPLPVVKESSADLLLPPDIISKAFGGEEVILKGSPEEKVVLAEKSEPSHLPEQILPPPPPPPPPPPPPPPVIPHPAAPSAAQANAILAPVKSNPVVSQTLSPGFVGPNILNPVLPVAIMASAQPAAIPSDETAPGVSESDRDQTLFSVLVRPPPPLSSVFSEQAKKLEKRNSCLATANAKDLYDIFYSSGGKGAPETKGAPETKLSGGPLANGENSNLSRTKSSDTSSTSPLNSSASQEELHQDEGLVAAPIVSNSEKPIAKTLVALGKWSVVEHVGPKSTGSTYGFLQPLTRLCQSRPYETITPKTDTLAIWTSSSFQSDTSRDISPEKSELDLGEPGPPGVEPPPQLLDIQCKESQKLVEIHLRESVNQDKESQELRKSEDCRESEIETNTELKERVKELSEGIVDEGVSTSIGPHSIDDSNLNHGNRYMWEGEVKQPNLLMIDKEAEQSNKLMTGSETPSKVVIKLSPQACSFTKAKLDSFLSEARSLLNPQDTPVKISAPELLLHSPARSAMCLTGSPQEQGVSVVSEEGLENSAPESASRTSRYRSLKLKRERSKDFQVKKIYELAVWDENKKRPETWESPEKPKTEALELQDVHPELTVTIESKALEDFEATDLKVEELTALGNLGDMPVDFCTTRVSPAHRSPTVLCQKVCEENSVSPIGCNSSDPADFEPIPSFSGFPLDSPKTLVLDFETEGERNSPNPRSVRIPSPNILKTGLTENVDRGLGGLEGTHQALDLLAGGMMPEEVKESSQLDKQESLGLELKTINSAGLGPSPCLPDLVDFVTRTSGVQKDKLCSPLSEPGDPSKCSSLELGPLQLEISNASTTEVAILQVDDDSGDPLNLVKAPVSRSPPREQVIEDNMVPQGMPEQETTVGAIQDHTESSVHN
active: vorinostat -0.332
inactive: nilotinib 0.043 | [1] -0.05 | dasatinib -0.104 | [2] -0.034 | [3] -0.002 | quisinostat 0.088 | tipifarnib -0.065 | [4] -0.004 | [5] -0.078 | [6] -0.028 | [7] 0.064 | silmitasertib -0.045 | [8] -0.059 | entospletinib -0.024

YES1 (UniProt P07947)
Sequence of UniProt P07947 (P07947 whole entry, looked up): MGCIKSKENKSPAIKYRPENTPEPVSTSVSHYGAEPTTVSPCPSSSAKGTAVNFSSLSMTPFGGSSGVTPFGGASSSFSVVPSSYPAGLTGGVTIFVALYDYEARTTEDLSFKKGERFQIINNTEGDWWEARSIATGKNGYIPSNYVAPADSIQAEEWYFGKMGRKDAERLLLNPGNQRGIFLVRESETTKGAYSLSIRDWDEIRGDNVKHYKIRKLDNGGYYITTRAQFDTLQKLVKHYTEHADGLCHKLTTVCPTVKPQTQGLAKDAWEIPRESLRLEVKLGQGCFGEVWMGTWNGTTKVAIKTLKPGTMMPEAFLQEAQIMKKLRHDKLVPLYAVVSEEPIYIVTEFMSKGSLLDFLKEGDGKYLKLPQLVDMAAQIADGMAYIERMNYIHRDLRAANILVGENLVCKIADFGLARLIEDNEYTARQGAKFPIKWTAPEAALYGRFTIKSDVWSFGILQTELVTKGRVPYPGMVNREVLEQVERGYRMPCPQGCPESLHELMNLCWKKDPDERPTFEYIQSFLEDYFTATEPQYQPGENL
active: [4] 0.589
inactive: nilotinib 0.043 | [1] 0.008 | dasatinib 0.154 | [2] -0.104 | [3] -0.087 | quisinostat -0.084 | tipifarnib -0.157 | [5] 0.032 | [6] 0.054 | [7] 0.09 | vorinostat -0.067 | silmitasertib -0.187 | [8] -0.054 | entospletinib 0.038

WDR45 isoform 2 (UniProt Q9Y484)
inactive: nilotinib 0.04 | [1] -0.01 | dasatinib -0.085 | [2] -0.027 | [3] 0.049 | quisinostat 0.06 | tipifarnib 0.009 | [4] 0.013 | [5] -0.042 | [6] -0.028 | [7] 0.018 | vorinostat 0.025 | silmitasertib 0.016 | [8] 0 | entospletinib 0.009
